In the library only some 3.4% were active in any assay of this set; here they are far more common.
FBW7 activator – FBW7 E3 ligase activators, primary screen, biochemical, AlphaScreen, human | F-box/WD repeat-containing protein 7 (Homo sapiens), Q969H0 | AlphaScreen FBW7–phospho-cyclin E peptide binding, activator screen | normalized activity (activation), % at 26.1 µM | 0.13% of 650,000 active | AID 1259310, 2017; in the data active = normalized activity above about 1.9%;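 note: purified mutant Fbw7 with reduced substrate affinity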
TEAD-YAP inh – TEAD-YAP interaction inhibition, primary screen, TEAD-YAP interaction inhibitor project, luminescence, HEK-TIYL cells; TEAD-Gal4/YAP UAS-luciferase luminescence; inhibition, % at 9.12 µM; 1.4% of 640,000 active; in the data active = inhibition above about 32%;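 note: 0% = median of test compound wells and 100% = reference inhibitor wells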
MITF primary – MITF inhibitors, primary screen, biochemical, AlphaScreen, human. 0.91% of 650,000 active. inhibition, % at 2.6 µM. AID 1259374, 2018. AlphaScreen MITF homodimerization, bead proximity signal. Microphthalmia-associated transcription factor (Homo sapiens), O75030; in the data active = inhibition above about 50%;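 note: 0% = vehicle wells with protein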
Target sequence (O75030 whole entry, looked up): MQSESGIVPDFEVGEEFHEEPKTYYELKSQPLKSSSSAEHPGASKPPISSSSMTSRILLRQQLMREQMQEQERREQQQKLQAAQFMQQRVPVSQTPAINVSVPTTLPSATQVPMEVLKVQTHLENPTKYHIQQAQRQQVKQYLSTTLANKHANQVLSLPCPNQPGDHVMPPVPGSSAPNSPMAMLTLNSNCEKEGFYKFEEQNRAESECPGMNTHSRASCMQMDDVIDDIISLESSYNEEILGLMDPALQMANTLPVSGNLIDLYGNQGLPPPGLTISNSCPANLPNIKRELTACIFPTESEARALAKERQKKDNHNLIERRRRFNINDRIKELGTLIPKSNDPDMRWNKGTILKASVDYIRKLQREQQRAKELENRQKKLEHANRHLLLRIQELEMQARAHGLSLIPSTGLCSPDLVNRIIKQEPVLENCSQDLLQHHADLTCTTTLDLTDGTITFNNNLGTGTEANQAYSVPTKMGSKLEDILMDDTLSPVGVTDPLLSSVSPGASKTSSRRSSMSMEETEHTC
GPR151 activ – activators of human GPR151, primary screen, cell-based, PathHunter beta-arrestin, luminescence | PathHunter beta-arrestin GPR151 cells | AID 1508602, 2020 | 1% of 650,000 active | activation, % at 11.2 µM | G-protein coupled receptor 151 (Homo sapiens), Q8TDV0; in the data active = activation above about 4.9%;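 note: 0% = median of compound wells and 100% = cells with positive control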
Starred values were filed as active, the others as inactive.

How did Cc1onc(-c2ccccc2Cl)c1C(=O)Nc1ccccc1C(=O)Nc1ccccc1 do in these assays?
FBW7 activator: 0; TEAD-YAP inh: 33*; MITF primary: -13; GPR151 activ: 2

Results for CCOC(=O)/C(C#N)=N/Nc1cc(OC)c(NC(C)=O)cc1OC ?
FBW7 activator: 0; TEAD-YAP inh: 0; MITF primary: -1; GPR151 activ: -1

Results for CC(C)CNC(=O)c1ccc2c(c1)CC(c1nc3ccc(-c4ccnc(N)n4)cc3[nH]1)CO2 (stereo not drawn) ?
FBW7 activator: 2.3*; TEAD-YAP inh: -8; MITF primary: 0; GPR151 activ: -1

Results for O=C(CSc1nc2ccc(N3C(=O)C4C5C=CC(C5)C4C3=O)cc2s1)Nc1cccc(C(F)(F)F)c1 (stereo not drawn) ?
FBW7 activator: 0; TEAD-YAP inh: 28; MITF primary: -15; GPR151 activ: 1

Results for COc1ccc(/C=C/c2ccc(N)cc2)cc1 ?
FBW7 activator: 0; TEAD-YAP inh: 41*; MITF primary: 13; GPR151 activ: -1

How did O=C(Nc1ccc(S(=O)(=O)NCCc2ccccc2)cc1)N1CCCCC1 do in these assays?
FBW7 activator: 0; TEAD-YAP inh: 5; MITF primary: 3; GPR151 activ: 0

How did Cc1ccc(S(=O)(=O)Nc2cccc(N(C)S(C)(=O)=O)c2)cc1 do in these assays?
FBW7 activator: 0; TEAD-YAP inh: -4; MITF primary: -12; GPR151 activ: 2

How did O=C(O)Cn1nc(Cc2ccncc2)c2ccccc2c1=O do in these assays?
FBW7 activator: 1; TEAD-YAP inh: 2; MITF primary: 16; GPR151 activ: -1

What do the screens show for `O=C(O)c1ccc(Br)c(S(=O)(=O)N2CCCCCC2)c1`?
FBW7 activator: 0; TEAD-YAP inh: 0; MITF primary: -8; GPR151 activ: 0

How did CCCOC(=O)c1ccc(NC(=O)c2ccc(C(C)(C)C)cc2)cc1 do in these assays?
FBW7 activator: 0; TEAD-YAP inh: -58; MITF primary: 11; GPR151 activ: 0

What do the screens show for `CCN(CC)CCn1c2ccccc2n2cc(-c3ccc(Br)cc3)nc12`?
FBW7 activator: 3.6*; TEAD-YAP inh: -3; MITF primary: -13; GPR151 activ: -2

What do the screens show for `O=C(Nc1ccc(Cl)cc1)c1c(Cl)nsc1Cl`?
FBW7 activator: 0; TEAD-YAP inh: 76*; MITF primary: -22; GPR151 activ: 1

How did CC(=O)Nc1ccc(NC2=C/C(=N/S(=O)(=O)c3ccccc3)c3ccccc3C2=O)cc1 do in these assays?
FBW7 activator: 0; TEAD-YAP inh: 99*; MITF primary: 33; GPR151 activ: 0

Results for C(=N\n1cnnc1)/c1ccc(OCc2cccc3ccccc23)cc1 ?
FBW7 activator: 0; TEAD-YAP inh: -53; MITF primary: -8; GPR151 activ: -1

Results for O=C(CCl)Nc1ncc([N+](=O)[O-])s1 ?
FBW7 activator: 0; TEAD-YAP inh: 1; MITF primary: 7; GPR151 activ: 1

What do the screens show for `C#CCN(C)C(=O)c1c(C)nc2sccn12`?
FBW7 activator: 1.9*; TEAD-YAP inh: 10; MITF primary: 19; GPR151 activ: 0

What do the screens show for `Cc1nc2c(cnn2-c2ccccc2)c(=O)n1-c1cccc2ccccc12`?
FBW7 activator: 0; TEAD-YAP inh: 37*; MITF primary: 7; GPR151 activ: 0

How did CCC(=O)Nc1ccc(NC(=S)NC(=O)/C=C/c2ccco2)cc1 do in these assays?
FBW7 activator: 0; TEAD-YAP inh: -2; MITF primary: 12; GPR151 activ: 1

Results for CCOC(=O)c1ccc(Nc2cc(C)nc3c(C)cc(C)cc23)cc1 ?
FBW7 activator: 0; TEAD-YAP inh: 47*; MITF primary: 1; GPR151 activ: -1

How did O=C1CC(=O)Nc2cc(S(=O)(=O)NCc3ccccc3Cl)ccc2N1 do in these assays?
FBW7 activator: 0; TEAD-YAP inh: 6; MITF primary: 11; GPR151 activ: 1

How did O=C1COc2cc(S(=O)(=O)N3CCC(C(=O)NN4CCOCC4)CC3)ccc2N1 do in these assays?
FBW7 activator: 0; TEAD-YAP inh: -4; MITF primary: 4; GPR151 activ: 1

Results for Oc1c(C(Nc2nccs2)c2ccccn2)ccc2cccnc12 (stereo not drawn) ?
FBW7 activator: 0; TEAD-YAP inh: 76*; MITF primary: 43; GPR151 activ: 1

Results for O=C1CCCC2=C1C(c1ccc(Cl)c(Cl)c1)Nc1ccc(C(=O)c3ccccc3)cc1N2 (stereo not drawn) ?
FBW7 activator: 0; TEAD-YAP inh: 50*; MITF primary: 4; GPR151 activ: 0

What do the screens show for `COc1ccc(C(=O)Nc2nc3c(cc4c5c(cccc53)CC4)s2)cc1OC`?
FBW7 activator: 2.0*; TEAD-YAP inh: -3; MITF primary: 17; GPR151 activ: -1

Results for COCCN=c1scc(-c2cccc3ccccc23)n1/N=C/c1ccc[nH]1 ?
FBW7 activator: 0; TEAD-YAP inh: 43*; MITF primary: 10; GPR151 activ: 2

Results for Cc1cnc(Nc2ccncc2)nc1NCc1ccccc1 ?
FBW7 activator: 0; TEAD-YAP inh: 40*; MITF primary: 21; GPR151 activ: 1

What do the screens show for `Nc1nc(NCc2cccc(C(F)(F)F)c2)cc(-c2csc3ccccc23)n1`?
FBW7 activator: 0; TEAD-YAP inh: 53*; MITF primary: 9; GPR151 activ: -1

What do the screens show for `N#Cc1c(-c2ccccc2F)c(C#N)c2nc3ccccc3n2c1N`?
FBW7 activator: 0; TEAD-YAP inh: 42*; MITF primary: -15; GPR151 activ: 0

How did O=C(CN1C(=O)NC2(CCCC2)C1=O)NCC(=O)OCc1ccccc1 do in these assays?
FBW7 activator: 0; TEAD-YAP inh: 5; MITF primary: 3; GPR151 activ: -1

What do the screens show for `Cc1cc(C)c(C(=O)/C=C/c2ccccc2F)c(=O)[nH]1`?
FBW7 activator: 0; TEAD-YAP inh: 66*; MITF primary: -20; GPR151 activ: 0

Results for Cc1cc(C)nc(/N=C(\N)Nc2ccc(C(C)C)cc2)n1 ?
FBW7 activator: 0; TEAD-YAP inh: 35*; MITF primary: -2; GPR151 activ: 2

What do the screens show for `Fc1ccccc1-c1cc(NCCCN2CCOCC2)nc(-c2ccccn2)n1`?
FBW7 activator: -1; TEAD-YAP inh: 37*; MITF primary: 17; GPR151 activ: 1

How did COc1ccc(/C=N/Nc2nc3ccccc3nc2C)c(OC)c1 do in these assays?
FBW7 activator: 1; TEAD-YAP inh: -5; MITF primary: 14; GPR151 activ: -1

What do the screens show for `O=C(O)Cn1c(O)c(C=Nc2cc(Cl)cc(Cl)c2)sc1=S`?
FBW7 activator: 0; TEAD-YAP inh: -2; MITF primary: -5; GPR151 activ: 1
